Measurements taken from the supplement of paper PMC10646978.
± gives the standard deviation.

Assays:
Details in all cases: modulator concentration 10 µM
[1] = tested on: RAW-Dual (murine macrophage reporter line); assay: NF-kB reporter (SEAP) activity fold change vs agonist alone; higher = enhanced NF-kB activity
Summary of the method: (§1)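 RAW-Dual murine macrophage reporter cells were plated at 50 000 per well in 384-well plates, pin-transferred compound to 10 μM final, and pre-incubated for 1 hour at 37 °C before a PRR agonist was added and the cells incubated overnight. NF-κB activity was read from supernatant SEAP with QUANTI-Blue at 620 nm absorbance, and IRF activity from Lucia luciferase with QUANTI-Luc by luminescence. Each signal was expressed as fold change by dividing by the mean agonist-only control on the same plate. Two replicate plates were averaged, with errors obtained by propagation.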

[2] = tested on: RAW-Dual (murine macrophage reporter line); assay: IRF reporter (Lucia luciferase) activity fold change vs agonist alone; higher = enhanced IRF activity
Summary of the method: as §1

[3] = tested on: RAW-Dual (murine macrophage reporter line); assay: viability score (confluency relative to resting cells, overnight) (fraction); higher = more viable, active = viable (0.7 or more)
Summary of the method: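 Two confluency masks, generated with IncuCyte software over all imaged wells, were applied to IncuCyte images of RAW-Dual macrophages. The cells, in 384-well plates, had been exposed overnight to 10 μM final compound. The viability score is confluency as a fraction of resting cells, and a compound met the cutoff only with both masks above 70% of resting cells.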

[4] = agonist: CpG ODN 1826 0.5 ug/mL

Row | SMILES | NF-kB reporter [1, 4] | NF-kB reporter ([1]; agonist: LPS 0.1 ug/mL) | NF-kB reporter ([1]; agonist: MPLA […]) | IRF reporter ([2]; agonist: 3'3'-cGAMP 10 ug/mL) | IRF reporter ([2]; agonist: LPS 0.1 ug/mL) | IRF reporter ([2]; agonist: MPLA […]) | viability score [3]
1 | CS(=O)(=O)N(CC(=O)N1CCCCCC1)c1ccc(Cl)c(C(F)(F)F)c1 | 0.958 ± 0.11 | 1.21 ± 0.081 | 0.958 ± 0.036 | 0.974 ± 0.12 | 1.13 ± 0.15 | 1.15 ± 0.24 | 1 (active)
2 | COCCNc1nc(SCC(=O)Nc2cccc(C(F)(F)F)c2)nc2ccccc12 | 0.268 ± 0.022 | 0.549 ± 0.051 | 0.528 ± 0.043 | 0.601 ± 0.035 | 1.29 ± 0.28 | 1.42 ± 0.46 | 0.956 (active)
3 | COC1(CNC(=O)C2CCN(S(C)(=O)=O)CC2)CCSC1 (configuration not stated) | 0.879 ± 0.04 | 0.875 ± 0.076 | 1.07 ± 0.1 | 0.946 ± 0.074 | 1.08 ± 0.15 | 1.22 ± 0.34 | 0.97 (active)
4 | Cc1cc(Cl)ccc1OCCCC(=O)NO | 0.745 ± 0.091 | 0.794 ± 0.039 | 1.19 ± 0.028 | 0.234 ± 0.014 | 0.449 ± 0.084 | 0.553 ± 0.12 | 0.986 (active)
5 | CC(=O)c1ccc(Nc2ncnc(Nc3ccc(C(C)=O)cc3)c2[N+](=O)[O-])cc1 | 1.04 ± 0.1 | 1.09 ± 0.076 | 0.939 ± 0.045 | 1.01 ± 0.091 | 1.06 ± 0.052 | 0.994 ± 0.076 | 0.991 (active)
6 | Nc1ncn([C@@H]2O[C@H](CO)[C@@H](O)[C@H]2O)c(=O)n1 | 1.55 ± 0.066 | 0.569 ± 0.045 | 1.99 ± 0.16 | 0.549 ± 0.035 | 0.433 ± 0.049 | 0.502 ± 0.1 | 0.745 (active)
7 | COc1ccc2sc(C)[n+](CCCS(=O)(=O)[O-])c2c1 | 0.951 ± 0.088 | 1.08 ± 0.074 | 0.923 ± 0.064 | 0.923 ± 0.086 | 1.05 ± 0.12 | 1.1 ± 0.3 | 1 (active)
8 | O=C(NCCN1CCN(c2ccc(Cl)cc2)CC1)c1ccno1 | 0.933 ± 0.071 | 0.992 ± 0.082 | 2 ± 0.72 | 1.01 ± 0.05 | 1.24 ± 0.26 | 1.36 ± 0.49 | 0.96 (active)
9 | CNCCC[C@]12CC[C@H](c3ccccc31)c1ccccc12 [Prestw-346] | 0.726 ± 0.082 | 0.842 ± 0.063 | 0.93 ± 0.095 | 1.12 ± 0.07 | 1.41 ± 0.14 | 1.59 ± 0.26 | 0.962 (active)
10 | CCS(=O)(=O)N1CCC2(CC1)NC(=O)N(CCOc1ccccc1)C2=O | 0.871 ± 0.041 | 1.05 ± 0.11 | 1.09 ± 0.078 | 0.996 ± 0.047 | 1.43 ± 0.25 | 1.58 ± 0.61 | 0.989 (active)
11 | COc1ccccc1NS(=O)(=O)c1cc2c3c(c1)CC(=O)N3CCC2 | 0.967 ± 0.088 | 1.03 ± 0.096 | 1.07 ± 0.071 | 0.992 ± 0.035 | 1.09 ± 0.15 | 0.871 ± 0.11 | 1.01 (active)
12 | O=C(CCCC(=O)Nc1ccc(Cl)c(Cl)c1)Nc1ccc(Cl)c(Cl)c1 | 0.964 ± 0.076 | 1.02 ± 0.062 | 0.914 ± 0.068 | 0.963 ± 0.029 | 1.41 ± 0.13 | 1.13 ± 0.14 | 1.01 (active)
13 | Cn1cnc([N+](=O)[O-])c1Sc1ncnc2nc[nH]c12 | 1.1 ± 0.2 | 0.844 ± 0.23 | 0.983 ± 0.077 | 0.934 ± 0.031 | 1.2 ± 0.33 | 0.986 ± 0.23 | 0.983 (active)
14 | COc1cc2c(cc1OC)CC(=O)N(CCCN(C)C[C@H]1Cc3cc(OC)c(OC)cc31)CC2.Cl | 0.713 ± 0.056 | 0.855 ± 0.07 | 1.06 ± 0.097 | 0.962 ± 0.05 | 1.41 ± 0.11 | 1.57 ± 0.18 | 1.01 (active)
15 | O=C(NC1CCOCC1)N1CCOC(c2cc(Cl)cc(Cl)c2)C1 (configuration not stated) | 0.83 ± 0.036 | 1.05 ± 0.083 | 1.09 ± 0.06 | 0.971 ± 0.045 | 1.35 ± 0.27 | 1.54 ± 0.52 | 0.968 (active)
16 | COc1ccccc1S(=O)(=O)N1CC(Oc2nc3c(C(F)(F)F)cccc3s2)C1 | 0.935 ± 0.047 | 1.18 ± 0.097 | 1.38 ± 0.14 | 1.4 ± 0.15 | 1.43 ± 0.23 | 1.5 ± 0.4 | 1 (active)
17 | CC1=C(C(=O)OCCN(Cc2ccccc2)c2ccccc2)C(c2cccc([N+](=O)[O-])c2)C(P2(=O)OCC(C)(C)CO2)=C(C)N1 (configuration not stated) | 0.86 ± 0.2 | 0.475 ± 0.024 | 0.543 ± 0.034 | 0.555 ± 0.028 | 0.917 ± 0.15 | 0.736 ± 0.074 | 1 (active)
18 | CCC1SC(=NN=Cc2cccc3ccccc23)NC1=O (configuration not stated) | 1.08 ± 0.14 | 0.974 ± 0.087 | 0.972 ± 0.044 | 0.92 ± 0.034 | 1.01 ± 0.085 | 0.974 ± 0.2 | 1 (active)
19 | O=C(NCC(O)Cc1ccccc1)Nc1ccc(F)cc1 (configuration not stated) | 0.893 ± 0.096 | 0.969 ± 0.077 | 1.08 ± 0.064 | 1.04 ± 0.048 | 1.28 ± 0.3 | 1.36 ± 0.37 | 0.971 (active)
20 | O=C(O)C1C(c2ccccc2)C(C(=O)OCc2ccccc2)C1c1ccccc1 (configuration not stated) | 0.926 ± 0.089 | 1.09 ± 0.062 | 1.05 ± 0.079 | 1.03 ± 0.078 | 1.24 ± 0.087 | 1.03 ± 0.076 | 1.01 (active)
21 | N#Cc1nc(-c2ccc(COc3ccc(Cl)cc3)o2)oc1N1CCCCC1 | 0.826 ± 0.063 | 1.29 ± 0.14 | 1.13 ± 0.075 | 1.21 ± 0.047 | 1.57 ± 0.1 | 1.12 ± 0.15 | 0.998 (active)
22 | CC(C)(C)C(=O)C(Oc1ccc(Cl)cc1)n1ccnc1 (configuration not stated) | 1.3 ± 0.33 | 0.983 ± 0.33 | 1.08 ± 0.13 | 1.07 ± 0.044 | 1.31 ± 0.36 | 1.34 ± 0.1 | 0.892 (active)
23 | CCOC(=O)[C@H](CCc1ccccc1)N[C@H]1CCc2ccccc2N(CC(=O)O)C1=O.Cl | 1.07 ± 0.083 | 0.961 ± 0.17 | 0.987 ± 0.021 | 0.947 ± 0.054 | 0.935 ± 0.076 | 0.967 ± 0.14 | 0.999 (active)
24 | O=C(NC(=S)Nc1cccc([N+](=O)[O-])c1)c1cccc(I)c1 | 0.944 ± 0.1 | 1.08 ± 0.072 | 0.985 ± 0.044 | 0.794 ± 0.1 | 1.09 ± 0.14 | 1.02 ± 0.17 | 1 (active)
25 | COC(=O)C1=C(C)NC(=Cc2c(F)cccc2Cl)C1=O | 0.944 ± 0.17 | 0.966 ± 0.077 | 0.963 ± 0.11 | 0.876 ± 0.023 | 1.23 ± 0.19 | 1.13 ± 0.16 | 0.985 (active)
26 | Cc1ccc(-c2ncnn2-c2ccc(Cl)cc2)cc1 | 0.922 ± 0.072 | 0.785 ± 0.051 | 1.02 ± 0.11 | 0.695 ± 0.036 | 1.26 ± 0.073 | 1.4 ± 0.15 | 1.01 (active)
